The supplement of paper PMC12819154, “High-throughput peptide-centric local stability assay extends protein–ligand identification to membrane proteins, tissues and bacteria” (Nature Structural & Molecular Biology, 2025)

compound: Nc1ncnc2c1ncn2[C@@H]1O[C@H](COP(=O)(O)OP(=O)(O)OP(=O)(O)O)[C@@H](O)[C@H]1O [adenosine 5'-triphosphate]; assay: log2 fold change of tryptic peptide abundance, ligand vs vehicle (limited proteolysis) (log2 ratio); higher = more trypsin-susceptible (destabilized); conditions: ligand concentration: 5 mM; sample: E. coli desalted lysate; replicate design: treated before aliquoting
Description: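 HT-PELSA: desalted E. coli K-12 BW25113 lysate (with 12 mM MgCl2) incubated with 5 mM ATP (pH 7) or water for 30 min at 25 C, then a 4 min trypsin pulse at 22 C. Peptides were quantified by DIA-MS (4 replicates). Value is the peptide log2 fold change (treated/control); negative = stabilized. Scale: negative = ligand-stabilized region.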
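Further: lysate desalted by size exclusion to strip endogenous ATP, peptide intensities built from DIA-NN precursor signals, and peptides missing any value discarded before comparison.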

Row | Target | log2 fold change
1 | UniProt P08957 (peptide sequence: SRIGQEQLQFYR, peptide start residue: 61) | 1.09
2 | UniProt P13009 (peptide sequence: DQVEDYAR, peptide start residue: 1198) | -1.27
3 | UniProt P14175 (peptide sequence: YIEQGLSK, peptide start residue: 24) | 1.4
4 | UniProt P31455 (peptide sequence: AYPGLVNVPR, peptide start residue: 290) | -1.05
5 | UniProt P52129 (peptide sequence: LQIQGRPLSCYR, peptide start residue: 161) | 0.646
6 | UniProt P37595 (peptide sequence: AQMSLQQELR, peptide start residue: 18) | 0.693
7 | UniProt P06709 (peptide sequence: VKWPNDLYLQDR, peptide start residue: 171) | -0.523
8 | UniProt P37685 (peptide sequence: MMLEHYQQTK, peptide start residue: 489) | -0.646
9 | UniProt P23841 (peptide sequence: LNMSQPPLSIHIK, peptide start residue: 31) | -0.876
10 | UniProt P13035 (peptide sequence: IGLFMYDHLGK, peptide start residue: 103) | 0.643
11 | UniProt P26646 (peptide sequence: ESTHEYLK, peptide start residue: 181) | 0.217
12 | UniProt P64554 (peptide sequence: NGFSCQIETSGTHEVR, peptide start residue: 111) | -0.431
13 | UniProt P76422 (peptide sequence: NTHGTGCTLSAALAALRPR, peptide start residue: 207) | -1.45
14 | UniProt P21514 (peptide sequence: NPIPVTPEAR, peptide start residue: 237) | -2.06
15 | UniProt P36771 (peptide sequence: AGLGVTARPVEMMSPDLR, peptide start residue: 231) | 0.543
16 | UniProt P16525 (peptide sequence: TTFEHIVTVESELPTAAR, peptide start residue: 122) | 0.318
17 | UniProt P0A9U6 (peptide sequence: VSPAISTLQK, peptide start residue: 45) | 0.654
18 | UniProt P17846 (peptide sequence: IHKGDFR, peptide start residue: 385) | 1.23
19 | UniProt P30011 (peptide sequence: VRHYVELLEGTNTQLLDTR, peptide start residue: 135) | 0.868
20 | UniProt P04949 (peptide sequence: NQSALSSSIER, peptide start residue: 21) | 0.651

Row | Target | log2 fold change
21 | UniProt P32703 (peptide sequence: AATAEVAIVAIQK, peptide start residue: 440) | 1.52
22 | UniProt P77171 (peptide sequence: GRQGAQLTLPGEQFLTHAVR, peptide start residue: 61) | 0.909
23 | UniProt P0AB12 (peptide sequence: VVSVETAQAAR, peptide start residue: 129) | 0.652
24 | UniProt P06959 (peptide sequence: VDFSKFGEIEEVELGR, peptide start residue: 392) | 0.812
25 | UniProt P30750 (peptide sequence: TVFGNVALPLELDNTPKDEVKR, peptide start residue: 98) | 0.668
26 | UniProt P24182 (peptide sequence: LMGDKVSAIAAMKK, peptide start residue: 112) | -1.24
27 | UniProt P42589 (peptide sequence: TVVVLCNLQK, peptide start residue: 62) | -0.415
28 | UniProt P23898 (peptide sequence: SSLDNVYWQK, peptide start residue: 137) | 0.793
29 | UniProt P09546 (peptide sequence: IYAPVGTHETLLAYLVRR, peptide start residue: 539) | 0.991
30 | UniProt P75838 (peptide sequence: GICGLPFTR, peptide start residue: 152) | -2.31
31 | UniProt P21151 (peptide sequence: ISTTLLNLMERK, peptide start residue: 352) | 0.834
32 | UniProt P26612 (peptide sequence: TIHLGENYGNK, peptide start residue: 446) | 0.945
33 | UniProt P25666 (peptide sequence: MHLFTIKK, peptide start residue: 171) | -0.804
34 | UniProt P15034 (peptide sequence: QNLTAPATMIDWRPVVHEMR, peptide start residue: 155) | -0.448
35 | UniProt P30864 (peptide sequence: KIIASPDYISR, peptide start residue: 165) | 1.32
36 | UniProt P21513 (peptide sequence: DNESLSLSILR, peptide start residue: 415) | 0.633
37 | UniProt P08997 (peptide sequence: TLSNGKPVTK, peptide start residue: 467) | -0.591
38 | UniProt P75960 (peptide sequence: LHGAHTVELNLEPSQVGNEFAEK, peptide start residue: 231) | 0.525
39 | UniProt P06987 (peptide sequence: VGDLSTEMIEHFFR, peptide start residue: 290) | -1.32
40 | UniProt P23894 (peptide sequence: SVGGEVIEQPR, peptide start residue: 61) | 2.55
